Assay results from PubChem BioAssay (NCI).
This is part of a sample that, as a whole, favours compounds with a hit. Of some 79,000 tested, about 15% had one in any assay. Values without a mark were called inactive. Activity calls are given as the source filed them. Rule as the data show it: active = growth inhibition above about 70%; inactive = the rest.

Key:
[1] = NCI Yeast Anticancer Drug Screen. Data for the rad50 strain (AID 155);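 also: 0% = growth of vehicle-only cultures of the same strain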; details: S. cerevisiae rad50 strain growth inhibition; at 50.0 µM; hits give high values
Procedure, shortened: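 Cells are treated with compound, grown, and their growth is then scored against vehicle-only cultures of the same repair-deficient yeast strain.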

[2] = NCI Yeast Anticancer Drug Screen. Data for the mec2-1 strain (AID 157); details: S. cerevisiae mec2-1 strain, at 50.0 µM, hits give high values
Procedure, shortened: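 Cells of the genetically defined mec2-1 yeast strain are incubated with test compound. Inhibition of growth is calculated against vehicle-treated controls.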

[3] = NCI Yeast Anticancer Drug Screen. Data for the sgs1 mgt1 strain (AID 161);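 also: 0% = growth of cultures given vehicle only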; details: S. cerevisiae sgs1 mgt1 strain, at 50.0 µM, hits give high values
Procedure, shortened: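 Genetically altered yeast, compound exposure, growth inhibition relative to vehicle.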

[4] = NCI Yeast Anticancer Drug Screen. Data for the cln2 rad14 strain (AID 165);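 also: 0% = growth equal to vehicle treated cultures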; details: S. cerevisiae cln2 rad14 strain, at 50.0 µM, hits give high values
Procedure, shortened: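 The screen exposed genetically defined yeast (cln2 rad14) to test compounds and scored growth inhibition relative to vehicle-treated controls.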

[5] = NCI Yeast Anticancer Drug Screen. Data for the bub3 strain (AID 167); details: S. cerevisiae bub3 mutant strain, at 50.0 µM, hits give high values
Procedure, shortened: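 Part of a panel of yeast mutants defective in DNA damage repair or cell cycle regulation. Each strain is grown with compound, and inhibition is calculated relative to solvent-treated cultures.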

[6] = NCI Yeast Anticancer Drug Screen. Data for the mlh1 rad18 strain (AID 175); details: S. cerevisiae mlh1 rad18 strain growth inhibition; at 50.0 µM; hits give high values
Procedure, shortened: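 Compound-treated yeast growth, normalised to vehicle controls. Strain bears defined DNA repair mutations.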

SMILES | growth inhibition [1] | growth inhibition [2] | growth inhibition [3] | growth inhibition [4] | growth inhibition [5] | growth inhibition [6]
CCNC(=O)C1CCCN1C(=O)C(CCCN=C(N)N)NC(=O)C(CC(C)C)NC(=O)C(Cc1c[nH]c2ccccc12)NC(=O)C(Cc1ccc(O)cc1)NC(=O)C(CO)NC(=O)C(Cc1c[nH]c2ccccc12)NC(=O)C(Cc1cnc[nH]1)NC(=O)C1CCC(=O)N1 (stereo not drawn) | -11.6% | -10.6% | -18.5% | -21.6% | 6.05% | 10.2%
COc1nc(NC2OC(CO)C(O)C(O)C2O)c(C=O)c(=O)n1C (stereo not drawn) | 2.45% | -6.55% | -16.1% | 9.9% | -7.3% | -7.4%
OCC1C2C=CC(C3C=CC32)C1CO (stereo not drawn) | 8.4% | -9.8% | -5.7% | -89.7% | -1.6% | 4.25%
Cc1ccc(/C=N/NC(N)=O)cc1 | 25.6% | 15.8% | 12.3% | 10.4% | 17.2% | -3.85%
CCCCCCCCCCCCS(=O)(=O)O (tested in a mixture with another compound) | -5.1% | -6% | -9.05% | -12.4% | -22.5% | -12.8%
CCOC(=O)C(NC(=O)c1ccccc1)(c1ccc(S(=O)(=O)Nc2onc(C)c2C)cc1)C(F)(F)F (stereo not drawn) | 7.3% | -8.9% | -18.9% | -12.1% | -10.6% | -4.25%
COc1ccc(C(=O)CC(c2ccccc2)[C@H]2C(c3ccc(OC)cc3)=Nc3c(nc(SC)n(C)c3=O)NC2c2ccccc2)cc1 (stereo partly drawn) | 16.8% | 7.55% | 20.6% | 12.7% | -0.35% | 19.2%
COc1cc2c(cc1OC)C(=O)Cc1ccc3c(c1CN(C)CC2)OCO3 | -19.9% | -42.7% | -21.7% | 2.7% | -40.5% | -17.9%
CSC1=NC(C)(C)N=C(Oc2cc(Cl)cc(Cl)c2)N1 | -14.9% | -22.3% | -24.9% | -8.7% | -27.5% | -9.8%
CN(C)CCN=C1Nc2ccccc2C(=O)N2CSCC12 (stereo not drawn) | -3.25% | -1.95% | -8.7% | -1.25% | -15.3% | 17.3%
Cc1cc[n+](C)c(-c2ccccc2)c1 | 5.65% | -2.25% | 7% | 21.2% | 5.9% | 11.6%
COC(=O)/C(=C\c1ccccc1N)c1cc2c(cc1Br)OCO2 | 84.2% (active) | 40.2% | 82.4% (active) | 41.4% | 44.3% | 68.1%
O=C(O)c1cc(C(=O)O)cc(S(=O)(=O)N2CCOCC2)c1 | -2.1% | 3.25% | -3.8% | -37.8% | 6.05% | -16.2%
CC(C)=CCC/C(C)=C/CO | -48.8% | -27.8% | -3.55% | 35.1% | -47.8% | -14.2%
O=C(COCC(=O)N/N=C/c1ccc(Cl)cc1Cl)N/N=C\c1cc(Cl)cc(Cl)c1 | -21.1% | -1.65% | 0.75% | 37.2% | -1% | -12.2%
CC1(c2ccccc2)N=C(C(N)=O)c2[nH]cnc2N1 (stereo not drawn) | -11.8% | -41.1% | -29.1% | 1.85% | 8.7% | -11.8%
O=C(Nc1ccccc1Br)c1cccc([N+](=O)[O-])c1O | 37.5% | 35.2% | 45.5% | 38.2% | 29.4% | 37.1%
O=C(OCCCCNC1CCCCC1)c1ccc([N+](=O)[O-])cc1 | 9.65% | 3% | -7.05% | -7.3% | -13.6% | 5.25%
CC(=O)CC(=O)Nc1ccccc1Cl | 19.4% | -4.6% | 24.2% | -5.75% | -4.9% | 16.4%

SMILES | growth inhibition [1] | growth inhibition [2] | growth inhibition [3] | growth inhibition [4] | growth inhibition [5] | growth inhibition [6]
CN(CCc1ccccn1)c1ccc2c(c1)C(=O)c1ccccc1-2 | 46.9% | 13.4% | -1.8% | -13.1% | -2.7% | 9.85%
O=C1Nc2ccc(Br)cc2C1(O)Cc1cccc([N+](=O)[O-])c1 (stereo not drawn) | 7.35% | 12.2% | 13.5% | 3.55% | -12.9% | 11.8%
NC(=O)/C(N=Nc1ccccc1)=N\Nc1ccccc1 | 94.2% (active) | 94.8% (active) | 94.8% (active) | 73.2% (active) | 95.5% (active) | 94.8% (active)
CC(=O)CC(=O)N1CCCCCCC1 | -34% | -57.5% | -12.4% | -8.4% | -23.2% | -34.2%
CCOC(=O)c1c(/N=C/c2cc(Br)ccc2O)sc2c1CCCC2 | 11.7% | -7.8% | 0.4% | 12.9% | -1.4% | 10.7%
Cc1ccc2c(c1)Nc1ccccc1P2(=O)O | 7.8% | -3.15% | -40% | 37.6% | 14.3% | -15.4%
COc1cc(C(=O)OCCOC(=O)c2ccc(O)c(OC)c2)ccc1O | 45.4% | 13.8% | 25.4% | -25.5% | 51.7% | 40.5%
CC(C)CCC[C@@H](C)[C@H]1CC[C@H]2[C@@H]3CC=C4C[C@@H](OC(=O)c5cccc6c(=O)c7ccccc7[nH]c56)CC[C@]4(C)[C@H]3CC[C@]12C | 12.8% | 16.1% | 3.3% | -4.95% | -3.8% | -28.9%
NNc1ccc(C(=O)O)cc1 | -3.6% | 12.1% | -2.1% | 11% | -2.35% | -4.9%
O=C1NC2(CCCCC2)C(=O)N1CCN1C(=O)NC2(CCCCC2)C1=O | 6.7% | 4.2% | -1.8% | 8.85% | -14.3% | -10.5%
CCOC(=O)C(NC(C)=O)C(O)c1ccc(C(C)C)cc1 (stereo not drawn) | 10.8% | 4.4% | 8.45% | -33.7% | 14.8% | 14.7%
O=C(O)CCCCn1cnc2c(=S)nc[nH]c21 | -6.1% | -5.85% | -13.7% | -7.3% | -44% | -5%
C/C(=C/c1ccccc1)C(=O)O | -3.8% | -18.8% | -22% | -20.1% | -20.8% | -2.45%
COC1=C(C(=O)c2ccc(OC)c(OC)c2)COC1=O | -8.4% | -13.3% | -4.5% | -4.4% | 31.4% | 7.15%
CCCCCC(O)c1ccccc1 (stereo not drawn) | 22.7% | -15.1% | 11.2% | -6.8% | -7.1% | 17.5%
[O-]/[N+](=C\c1cccc(O)c1)c1ccccc1 | -1.75% | 16.4% | 11.8% | -21.2% | -5.5% | 15%
NC(=S)N/N=C(/CC(=O)c1ccc([N+](=O)[O-])cc1)C(=O)Nc1ncc([N+](=O)[O-])s1 | 51.9% | 29% | 30.1% | 19.2% | 53.2% | 25.2%
CC(=O)OCC(=O)O[C@@H]1[C@H]2[C@@H](OC(=O)c3ccccc3)[C@@H](C)C[C@]2(O)[C@H](OC(C)=O)[C@@]2(C)C[C@]1(OC(C)=O)C[C@H]1C(=O)C(C)(C)[C@@H](OC(C)=O)[C@@H]12 | -7.35% | 8.2% | -0.3% | -15.3% | 0.3% | -17.8%
CC1(C2=CCCCC2)CCC(=O)NC1=O (stereo not drawn) | -6.35% | 10.6% | 0.2% | 35.2% | 14.1% | 28.8%
